Shn3 inh set2 = inhibitors of Schnurri-3 3'UTR reporter in osteoblasts. 0.52% of 360,000 active. inhibition, % at 12.5 µM. Clone20 osteoblast Shn3 3'UTR firefly luciferase, 24 h. AID 588674;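 active = mean inhibition of at least 75% with every replicate also reaching 75%; inconclusive = mean inhibition at least 75% but some replicate below; inactive = mean inhibition below 75%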
LMP1 NFkB inh = Epstein-Barr LMP1 NF-kappaB reporter inhibition; LMP1-induced NF-kappaB luciferase reporter cells, luminescence; inhibition, % at 12.5 µM; AID 504558; 0.69% of 350,000 active; in the data active = inhibition above about 41%; inconclusive = no clear call, values can overlap the other calls
TRPM1 prom inh = MITF TRPM1 promoter inhibition in SK-MEL-5 cells; SK-MEL-5 TRPM1 promoter luciferase, 24 h; inhibition, % at 12.5 µM; 0.83% of 330,000 active; AID 488899;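 active = mean inhibition across replicates of 60% or more, whatever share of single replicates reaches that level; inconclusive = some that reach 60%, reason not given; inactive = mean inhibition across replicates below 60%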
Peg3 promoter = inhibitors of Peg3 promoter | HeLa PEG-Prom luciferase reporter, luminescence, overnight | inhibition, % at 20 µM | 1.7% of 360,000 active;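 active = inhibition of at least 50% at 20 µM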
PAX8 reporter = PAX8 transcriptional activity inhibition | 1.2% of 360,000 active | AID 652154 | RMG-I TPO-luciferase reporter, SteadyGlo, 24 h | inhibition, % at 12.6 µM;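 active = mean replicate inhibition at least 60% with every replicate also reaching 60%; inconclusive = only one of the two criteria is met; inactive = mean below 60% and not all replicates reaching 60%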;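 also: luciferase light reporting Pax8 driven TPO promoter activity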
HIF-2a inh = inhibitors of HIF-2a; 786-0 RCC cells HIF-2a reporter, luciferase luminescence, overnight; inhibition, % at 18.8 µM; 0.72% of 360,000 active; AID 624352;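 active = inhibition of the luminescence signal of 40% or more relative to plate controls, in a single-dose primary screen at 18.75 µM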
Each line names hits and unclear results; the compound was inactive in the other large screens; ! = repeats disagree. An excerpt weighted towards active compounds, which were near 2.8% of everything screened.

Cc1cccc(N2CCN(C(=O)CCn3c(=S)[nH]c4cc5c(cc4c3=O)OCO5)CC2C)c1 (stereo not given)	Peg3 promoter 63.5 (no result: PAX8 reporter)
Cc1ccc(-n2[nH]c(=O)c3cccnc32)cc1	none
COc1cccc(/C=N/NC(=O)c2cc3c(OC)ccc(OC)c3[nH]2)c1O	Shn3 inh set2 94, Peg3 promoter 52
CN1c2ccc(Br)cc2[C@@H]2[C@@H](CCN2C(=O)Nc2cc(F)ccc2F)[C@@H]1CO	none (no result: Shn3 inh set2, LMP1 NFkB inh, TRPM1 prom inh, Peg3 promoter, HIF-2a inh)
COC(=O)[C@H](C)NC(=O)Nc1cccc(C)c1	LMP1 NFkB inh 49 (no result: PAX8 reporter)
Cc1ccc(S(=O)(=O)N(C)C[C@H]2OCCCC[C@@H](C)Oc3ccc(NS(=O)(=O)c4ccc(Cl)cc4)cc3C(=O)N([C@H](C)CO)C[C@H]2C)cc1	none (no result: Shn3 inh set2, LMP1 NFkB inh, TRPM1 prom inh, Peg3 promoter, HIF-2a inh)
COc1cccc(-c2nnc3sc(C4CCCCC4)nn23)c1	LMP1 NFkB inh 45 (no result: PAX8 reporter)
CCCC(=O)NCCc1nc2ccccc2n1C	none
CC(C)NC(=O)N1C[C@H]2[C@@H](c3ccccc31)[C@H](CO)N2C(=O)c1cccnc1	none (no result: Shn3 inh set2, LMP1 NFkB inh, TRPM1 prom inh, Peg3 promoter, HIF-2a inh)
c1ccc(-c2nnc(-c3ccccn3)nc2NC2CCCCC2)cc1	LMP1 NFkB inh 86.1, TRPM1 prom inh 73.8, PAX8 reporter 68.7
CC(C)NC(=O)NCC[C@@H]1CC[C@H](NS(=O)(=O)c2ccc(Oc3ccccc3)cc2)[C@@H](CO)O1	none (no result: Shn3 inh set2, LMP1 NFkB inh, TRPM1 prom inh, Peg3 promoter, HIF-2a inh)
COc1cccc2sc(Nc3nc(-c4ccccn4)cs3)nc12	LMP1 NFkB inh 46 (no result: PAX8 reporter)
Cc1ccc(CCNC(=O)CCc2nc3ccccc3[nH]2)cc1	LMP1 NFkB inh 57
CCCC(=O)NCCCc1nc2ccccc2n1C	LMP1 NFkB inh 92
COc1ccc(NC(=O)Nc2cc(C)ccn2)cc1	none
C[C@@H]1CN([C@@H](C)CO)S(=O)(=O)c2ccc(C#Cc3ccccc3F)cc2O[C@@H]1CN(C)C(=O)Cc1ccncc1	none (no result: Shn3 inh set2, LMP1 NFkB inh, TRPM1 prom inh, Peg3 promoter, HIF-2a inh)
CC1CCN(CCCNC(=O)c2cc3c(s2)-c2ccccc2OC3)CC1	Peg3 promoter 62
Cc1ccccc1OCc1nnc(SCc2cc(=O)[nH]c3ccccc23)n1-c1ccccc1	PAX8 reporter 71
O=C(NNc1ccccc1Br)C(O)(c1cccc(C(F)(F)F)c1)c1cccc(C(F)(F)F)c1	Peg3 promoter 54
C[C@@H]1CN([C@H](C)CO)C(=O)Cc2cc(NC(=O)Nc3ccc(F)cc3)ccc2O[C@H]1CN(C)Cc1ccncc1	none (no result: Shn3 inh set2, LMP1 NFkB inh, TRPM1 prom inh, Peg3 promoter, HIF-2a inh)
Cc1cc(=O)[nH]c(N/N=C/c2ccc(C)o2)n1	LMP1 NFkB inh 48
CC(C)[C@@H]1CC[C@@H](C)C[C@H]1OC(=O)C[n+]1cc(-c2ccc(Cl)cc2)n2c1CCCCC2	TRPM1 prom inh 78.7, PAX8 reporter 112.7
O=C(Nc1cccc(Cl)c1)Nc1csc([N+](=O)[O-])c1	PAX8 reporter 98.8
C=CCN1C(=O)[C@@]2(O[C@@H](CCO)[C@H]([Si](C)(C)c3ccc(OC)cc3)[C@H]2C)c2ccccc21	PAX8 reporter 66 (no result: Shn3 inh set2, LMP1 NFkB inh, TRPM1 prom inh, Peg3 promoter, HIF-2a inh)
CCc1ccc(NC(=O)COC(=O)C2(c3ccc(Cl)cc3)CCCC2)cc1	LMP1 NFkB inh 60.5
N=C(N)c1ccc(N=Nc2c(O)ccc3c2[nH]c2ccccc23)cc1	Peg3 promoter 98.0
CCOC(=O)c1cnc(-n2nc(C)cc2C)nc1Nc1ccc(O)cc1	LMP1 NFkB inh 55.9, TRPM1 prom inh 71.2
COc1ccc(S(=O)(=O)N(C)C[C@H]2Oc3c(NS(=O)(=O)c4cn(C)cn4)cccc3C(=O)N([C@H](C)CO)C[C@H]2C)cc1	none (no result: Shn3 inh set2, LMP1 NFkB inh, TRPM1 prom inh, Peg3 promoter, HIF-2a inh)
CC(CN1CCN(CCOCCO)CC1)CN1c2ccccc2Sc2ccc(Cl)cc21 (stereo not given)	Peg3 promoter 101 (no result: TRPM1 prom inh)
CCCCCCNC(=O)O[C@H]1Cn2c(=O)ccc(=O)n2[C@@H]2CN(S(=O)(=O)c3ccc(C)cc3)C[C@]12O	Shn3 inh set2 91, Peg3 promoter 103, PAX8 reporter 77 (no result: TRPM1 prom inh)
CCCNC(=O)[C@@H]1[C@@H](CO)[C@@H]2Cn3c(ccc(/C=C/c4ccccc4)c3=O)[C@H]1N2C(C)=O	none (no result: Shn3 inh set2, LMP1 NFkB inh, TRPM1 prom inh, Peg3 promoter, HIF-2a inh)
O=C(NCC[C@@H]1CC[C@H](NC(=O)C2CCOCC2)[C@@H](CO)O1)c1ccc(F)cc1	none (no result: Shn3 inh set2, LMP1 NFkB inh, TRPM1 prom inh, Peg3 promoter, HIF-2a inh)
Cc1cc(N2CCOCC2)ccc1/C=C\[N+](=O)[O-]	Peg3 promoter 102, HIF-2a inh 55
CO[C@H]1CC[C@@H]2CCN(C)C(=O)[C@H](C)[C@H](OC)CN(C)C(=O)c3cccc(C#N)c3OC[C@H]1O2	none (no result: Shn3 inh set2, LMP1 NFkB inh, TRPM1 prom inh, Peg3 promoter, HIF-2a inh)
C[C@@H]1CN([C@H](C)CO)C(=O)c2cc(NC(=O)Nc3cccc4ccccc34)ccc2O[C@H]1CN(C)S(=O)(=O)c1ccc(F)cc1	none (no result: Shn3 inh set2, LMP1 NFkB inh, TRPM1 prom inh, Peg3 promoter, HIF-2a inh)
C=CCNc1nnc(SC2CC(=O)N(c3ccc(OCCC)cc3)C2=O)s1 (stereo not given)	Peg3 promoter 104 (no result: PAX8 reporter)
CCOC(=O)C1=C(C)NC(C)=C(C(=O)OCC)C1c1cccc([N+](=O)[O-])c1	none (no result: TRPM1 prom inh)
CC[N+]1=C(C)C(C)(C)c2cc(C)ccc21	Shn3 inh set2 89.4, PAX8 reporter 96.0
O=C(N[C@@H]1CC[C@@H](CCNC(=O)C2CCC2)O[C@H]1CO)c1ccncc1	none (no result: Shn3 inh set2, LMP1 NFkB inh, TRPM1 prom inh, Peg3 promoter, HIF-2a inh)
CN1CCN(c2ccccc2NC(=O)c2cc3c(s2)-c2ccccc2OC3)CC1	none (no result: Shn3 inh set2)
C[C@@H]1ON(C)[C@H]2C[C@H]3c4cc(-c5cc6ccccc6o5)ccc4CCN3C[C@@H]12	none (no result: Shn3 inh set2, LMP1 NFkB inh, TRPM1 prom inh, Peg3 promoter, HIF-2a inh)
CC(C)CC#Cc1cnc2c(c1)C(=O)N([C@H](C)CO)C[C@H](C)[C@@H](CN(C)C(=O)c1cccc(F)c1)O2	none (no result: Shn3 inh set2, LMP1 NFkB inh, TRPM1 prom inh, Peg3 promoter, HIF-2a inh)
COc1cc(/C=C(/C#N)C(=O)Nc2ccc(C)cc2)ccc1Oc1nc(Cl)ncc1F	Peg3 promoter 51
O=C(Nc1ccc(Cl)c(S(=O)(=O)N2CCOCC2)c1)c1cc2ccccc2oc1=O	Peg3 promoter 95
O=C(/C=C/c1c(F)cccc1Cl)Nc1ncccn1	none
COc1ccc(/C=C2/SC(=O)N(CCC(=O)Nc3ccccc3C(=O)O)C2=S)cc1	HIF-2a inh 57
C[C@@H]1CN([C@@H](C)CO)S(=O)(=O)c2ccc(C#Cc3ccccc3F)cc2O[C@H]1CN(C)C(=O)Cc1ccccc1	PAX8 reporter 91.5 (no result: Shn3 inh set2, LMP1 NFkB inh, TRPM1 prom inh, Peg3 promoter, HIF-2a inh)
CCCCCOC(=O)Cn1c(=O)oc2ccccc21	none (no result: TRPM1 prom inh)
CCCNC(=O)C[C@@H]1CC[C@@H]2[C@@H](COc3ccc(NC(=O)c4cccs4)cc3C(=O)N2C)O1	none (no result: Shn3 inh set2, LMP1 NFkB inh, TRPM1 prom inh, Peg3 promoter, HIF-2a inh)
C[C@H]1CCCCO[C@@H](CN(C)C(=O)c2ccccc2)[C@@H](C)CN([C@@H](C)CO)C(=O)c2cc(NC(=O)Cc3ccccc3)ccc2O1	none (no result: Shn3 inh set2, LMP1 NFkB inh, TRPM1 prom inh, Peg3 promoter, HIF-2a inh)
O=C(Nc1ccc2c(c1)OCO2)N[C@@H]1CC[C@H](CCNC(=O)C2CCCCC2)O[C@@H]1CO	none (no result: Shn3 inh set2, LMP1 NFkB inh, TRPM1 prom inh, Peg3 promoter, HIF-2a inh)
CC(C)(C)OC(=O)N1CCC(NC(=O)c2[nH]cnc2C(=O)Nc2ccccc2)CC1	Peg3 promoter 52
